Experimental data from PubChem BioAssay.
For some of these results: Entries with a potency or affinity are not part of this list. Active and inactive are the calls of the source. Unless noted, no rule for the calls is given here.

Key:
[1] = antimalarial activity against Dd2 strain (AID 2302;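 active = growth inhibition above 50% at the single 2 µM test dose, taken to imply half-maximal potency below 2 µM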;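 also: 0% = DMSO untreated growth and 100% = chloroquine plus artemisinin killed control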); conditions: P. falciparum Dd2 in RBCs, LDH growth readout, 72 h; at 2 µM; active compounds read high
[2] = HepG2 cytotoxicity, primary screen, cytotoxicity control for P. falciparum antimalarial project, cell-based, ATP luminescence (AID 2303;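 active = inhibition above 50%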;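 also: 0% = DMSO wells and 100% = digitonin-killed cells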); conditions: HepG2 viability, 24-48 h, at 10 µM, active compounds read high
[3] = biological target: L-lactate dehydrogenase (Plasmodium falciparum (isolate CDC / Honduras)) (UniProt Q27743); experiment: PfLDH activity inhibition – cell lysate, 3D7 strain, counter-screen for P. falciparum growth inhibition project (AID 2304);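 also: 0% = vehicle and 100% = reference inhibitor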; conditions: P. falciparum 3D7 crude extract, LDH APAD/NBT absorbance; at 2 µM; active compounds read high
L-lactate dehydrogenase (Plasmodium falciparum (isolate CDC / Honduras)), sequence (Q27743 whole entry, looked up): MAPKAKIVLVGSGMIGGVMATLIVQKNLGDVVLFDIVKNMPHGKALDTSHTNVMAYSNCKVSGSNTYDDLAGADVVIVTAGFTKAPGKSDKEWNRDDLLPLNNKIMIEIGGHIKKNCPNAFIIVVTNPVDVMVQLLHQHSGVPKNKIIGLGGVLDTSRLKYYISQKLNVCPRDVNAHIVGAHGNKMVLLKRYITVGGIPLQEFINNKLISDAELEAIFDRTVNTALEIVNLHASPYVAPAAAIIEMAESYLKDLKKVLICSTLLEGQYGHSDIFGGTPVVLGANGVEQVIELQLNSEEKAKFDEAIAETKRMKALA

[4] = inhibition of 3D7 malaria parasite growth – strain 3D7 (AID 2306);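 also: 0% = DMSO wells and 100% = chloroquine plus artemisinin control wells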; conditions: P. falciparum 3D7 erythrocytic growth, LDH absorbance, 72 h; at 2 µM; active compounds read high
[5] = biological target: Calcium-dependent protein kinase 1 (Plasmodium falciparum (isolate 3D7)) (UniProt P62344); experiment: PfCDPK1 kinase inhibitors, biochemical, TCAMS library (AID 1159585; cut-off not given, nearly all actives have IC50 up to about 0.98 µM;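 also: inhibitors leave more ATP so luminescence rises with inhibition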); conditions: recombinant PfCDPK1, Kinase-Glo ATP depletion luminescence
Calcium-dependent protein kinase 1 (Plasmodium falciparum (isolate 3D7)), sequence (P62344 whole entry, looked up): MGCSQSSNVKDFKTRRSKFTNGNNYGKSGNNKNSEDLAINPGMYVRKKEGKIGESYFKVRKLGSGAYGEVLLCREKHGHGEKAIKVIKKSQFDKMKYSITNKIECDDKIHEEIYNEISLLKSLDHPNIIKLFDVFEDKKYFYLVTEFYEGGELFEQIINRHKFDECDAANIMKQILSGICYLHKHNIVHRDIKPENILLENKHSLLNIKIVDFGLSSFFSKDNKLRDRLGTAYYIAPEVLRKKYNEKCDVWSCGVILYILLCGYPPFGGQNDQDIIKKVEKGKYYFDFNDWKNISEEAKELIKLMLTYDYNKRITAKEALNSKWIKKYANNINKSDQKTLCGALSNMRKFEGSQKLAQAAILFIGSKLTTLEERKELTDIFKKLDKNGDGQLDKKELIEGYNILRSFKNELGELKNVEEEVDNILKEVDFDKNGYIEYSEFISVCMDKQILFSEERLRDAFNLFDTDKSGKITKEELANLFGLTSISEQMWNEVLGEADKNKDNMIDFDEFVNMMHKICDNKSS

[6] = biological target: Plasmodium falciparum protein kinase 6 (PK6, PF3D7_1337100) (UniProt Q8IDW1); experiment: PfPK6 kinase inhibitors, biochemical, TCAMS library (AID 1159586); conditions: recombinant PfPK6, Kinase-Glo ATP depletion luminescence
Plasmodium falciparum protein kinase 6 (PK6, PF3D7_1337100), sequence (Q8IDW1 1-305): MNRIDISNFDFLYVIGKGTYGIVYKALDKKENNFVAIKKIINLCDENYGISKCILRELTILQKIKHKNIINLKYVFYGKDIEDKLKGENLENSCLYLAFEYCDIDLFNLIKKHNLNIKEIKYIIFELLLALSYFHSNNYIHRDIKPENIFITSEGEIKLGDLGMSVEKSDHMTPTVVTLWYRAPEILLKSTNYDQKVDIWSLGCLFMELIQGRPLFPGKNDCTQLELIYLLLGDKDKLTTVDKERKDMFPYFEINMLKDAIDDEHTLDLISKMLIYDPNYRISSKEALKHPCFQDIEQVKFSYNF

[7] = biological target: Protein kinase 7 (PK7), Plasmodium falciparum 3D7 (PF3D7_0213400) (UniProt Q7YTF7); experiment: inhibition of Plasmodium PK7 catalytic activity – biochemical, TCAMS antimalarial set, Kinase-Glo luminescence (AID 1159587); conditions: recombinant PfPK7, Kinase-Glo ATP depletion luminescence
Protein kinase 7 (PK7), Plasmodium falciparum 3D7 (PF3D7_0213400), sequence (Q7YTF7 1-343): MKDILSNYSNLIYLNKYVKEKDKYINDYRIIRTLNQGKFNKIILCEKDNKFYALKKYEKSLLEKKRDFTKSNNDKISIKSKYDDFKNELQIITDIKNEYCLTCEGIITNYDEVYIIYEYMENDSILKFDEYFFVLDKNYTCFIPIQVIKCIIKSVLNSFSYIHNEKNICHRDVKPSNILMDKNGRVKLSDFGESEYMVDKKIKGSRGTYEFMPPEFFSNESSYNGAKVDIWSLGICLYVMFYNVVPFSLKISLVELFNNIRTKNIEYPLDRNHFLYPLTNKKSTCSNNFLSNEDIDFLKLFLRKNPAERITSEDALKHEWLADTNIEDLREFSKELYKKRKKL

[8] = biological target: Calcium-dependent protein kinase 4 (Plasmodium falciparum (isolate 3D7)) (UniProt Q8IBS5); experiment: PfCDPK4 kinase inhibitors, biochemical, TCAMS library (AID 1159588; cut-off not given, nearly all actives have IC50 up to about 0.91 µM); conditions: recombinant PfCDPK4, Kinase-Glo ATP depletion luminescence
Calcium-dependent protein kinase 4 (Plasmodium falciparum (isolate 3D7)), sequence (Q8IBS5 whole entry, looked up): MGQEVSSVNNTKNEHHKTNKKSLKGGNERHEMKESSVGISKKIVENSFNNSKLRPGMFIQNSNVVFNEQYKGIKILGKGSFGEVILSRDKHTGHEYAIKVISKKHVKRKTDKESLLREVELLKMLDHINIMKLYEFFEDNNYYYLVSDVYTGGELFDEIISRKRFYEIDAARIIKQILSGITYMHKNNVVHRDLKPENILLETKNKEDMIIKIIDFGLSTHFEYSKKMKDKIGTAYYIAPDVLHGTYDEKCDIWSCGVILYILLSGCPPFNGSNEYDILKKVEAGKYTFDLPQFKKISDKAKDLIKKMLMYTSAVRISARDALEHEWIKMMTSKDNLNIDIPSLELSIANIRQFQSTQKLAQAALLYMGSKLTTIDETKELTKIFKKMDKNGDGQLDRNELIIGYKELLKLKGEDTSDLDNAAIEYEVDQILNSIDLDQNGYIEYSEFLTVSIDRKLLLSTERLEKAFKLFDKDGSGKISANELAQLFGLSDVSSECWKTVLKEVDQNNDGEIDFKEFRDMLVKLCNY

Fc1cc(CN2CCCC2)ccc1OCCCN1CCN(c2cccc(Cl)c2Cl)CC1
inactive: growth inhibition [1] 15% | inhibition [3] -1% | outcome [5] | outcome [6] | outcome [7] | outcome [8]
active: inhibition [2] 67% | growth inhibition [4] 82%

O=c1cc(NCCCNC(c2ccccc2)c2ccc(Cl)c(Cl)c2)[nH]c2ccccc12 (stereo not drawn)
active: growth inhibition [1] 94% | growth inhibition [4] 89%
inactive: inhibition [2] 13% | inhibition [3] 3% | outcome [5] | outcome [6] | outcome [7] | outcome [8]

N#Cc1ccc(-c2ccc3nc(N4CCCN(C5CCC5)CC4)ccc3c2)cc1
active: growth inhibition [4] 96%
inactive: growth inhibition [1] 14% | inhibition [2] 36% | inhibition [3] -2% | outcome [5] | outcome [6] | outcome [7] | outcome [8]

Cc1cc(NCCC(=O)Nc2ccccc2)nc(NCCc2cccs2)n1
active: growth inhibition [4] 99%
inactive: growth inhibition [1] 20% | inhibition [2] 26% | inhibition [3] 0% | outcome [5] | outcome [6] | outcome [7] | outcome [8]

O=C(C=Cc1ccccc1)Nc1ccc(C#CC=Cc2ccc(NC(=O)C=Cc3ccccc3)cc2)cc1
inactive: growth inhibition [1] 3% | inhibition [2] 26% | inhibition [3] 1% | outcome [5] | outcome [6] | outcome [7] | outcome [8]
active: growth inhibition [4] 100%

O=C(/C=C/c1ccc(Cl)c(Cl)c1)NCCCCCN1CCCN(C(=S)Nc2ccc(Cl)cc2)CC1
inactive: growth inhibition [1] 10% | inhibition [2] 7% | inhibition [3] -3% | outcome [5] | outcome [6] | outcome [7] | outcome [8]
active: growth inhibition [4] 86%

C=C(F)c1sc(CNCCCNc2nc3ccccc3[nH]2)c(C)c1Br
active: growth inhibition [4] 100%
inactive: growth inhibition [1] 23% | inhibition [2] 15% | inhibition [3] 3% | outcome [5] | outcome [6] | outcome [7] | outcome [8]

COc1ccc2ncc(F)c(CCN3[C@@H]4CC[C@H]3CC(NCc3cc5c(cn3)OCS5)C4)c2n1 (stereo partly drawn)
inactive: growth inhibition [1] 48% | inhibition [2] 15% | inhibition [3] -2% | outcome [5] | outcome [6] | outcome [7] | outcome [8]
active: growth inhibition [4] 95%

Cc1cc(N[C@@H](Cc2ccccc2)C(=O)Nc2ccccc2)nc(Nc2ccccc2)n1
inactive: inhibition [2] 8% | inhibition [3] -1% | outcome [5] | outcome [6] | outcome [7] | outcome [8]
active: growth inhibition [1] 69% | growth inhibition [4] 101%

c1ccc(CNc2nc(NCCc3cnc[nH]3)nc(NCc3cccc4ccccc34)n2)cc1
inactive: growth inhibition [1] 1% | inhibition [2] 9% | inhibition [3] -4% | outcome [5] | outcome [6] | outcome [7] | outcome [8]
active: growth inhibition [4] 91%

CC1(C)N=C(N)N=C(N)C1c1ccc(Cl)c(Cl)c1 (stereo not drawn)
active: growth inhibition [4] 95%
inactive: growth inhibition [1] 0% | inhibition [2] 47% | inhibition [3] -6% | outcome [5] | outcome [6] | outcome [7] | outcome [8]

CCN(CC)CCNc1ccnc2[nH]c3ccc(Cl)cc3c12
active: growth inhibition [1] 92% | growth inhibition [4] 100%
inactive: inhibition [2] 3% | inhibition [3] 1% | outcome [5] | outcome [6] | outcome [7] | outcome [8]

CC(=O)Nc1ccccc1OCc1cc2cc(C(=O)N3CCC(N4C(=O)OCc5ccccc54)CC3)ccc2o1
active: growth inhibition [1] 98% | growth inhibition [4] 99%
inactive: inhibition [2] 34% | inhibition [3] -2% | outcome [5] | outcome [6] | outcome [7] | outcome [8]

CCCCCCCCc1c(C)[nH]c(C)c(Cl)c1=O
inactive: inhibition [2] -4% | inhibition [3] -3% | outcome [5] | outcome [6] | outcome [7] | outcome [8]
active: growth inhibition [1] 95% | growth inhibition [4] 96%

COCCn1c(Sc2ncnc3sccc23)nc2ccccc21
active: growth inhibition [1] 72% | growth inhibition [4] 95%
inactive: inhibition [2] -8% | inhibition [3] -6% | outcome [5] | outcome [6] | outcome [7] | outcome [8]

Cc1noc(C)c1-c1cccc(CNCc2ccc(-c3ccc(-c4nc5ccc(F)cc5[nH]4)s3)cc2)c1
inactive: inhibition [2] 45% | inhibition [3] 6% | outcome [5] | outcome [6] | outcome [7] | outcome [8]
active: growth inhibition [1] 93% | growth inhibition [4] 102%

C[C@H](Cc1ccc(Oc2ccc(C[C@@H](C)NC[C@H](O)c3cccc(Cl)c3)cc2)cc1)NC[C@H](O)c1cccc(Cl)c1
inactive: inhibition [3] -3% | outcome [5] | outcome [6] | outcome [7] | outcome [8]
active: growth inhibition [1] 96% | inhibition [2] 99% | growth inhibition [4] 100%

Cc1ccc2nc(-c3cc(-c4cccc(CCN5CCOCC5)c4)cnc3N)[nH]c2c1
inactive: inhibition [3] -5% | outcome [5] | outcome [6] | outcome [7] | outcome [8]
active: growth inhibition [1] 99% | inhibition [2] 50% | growth inhibition [4] 101%

CC1CCN(CC[C@H]2CCCN2S(=O)(=O)c2cccc(NC(=O)Nc3ccc(C(F)(F)F)cc3)c2)CC1
inactive: growth inhibition [1] 41% | inhibition [2] 12% | inhibition [3] 2% | outcome [5] | outcome [6] | outcome [7] | outcome [8]
active: growth inhibition [4] 100%

CCCNCc1ccc(-c2ccc(CN(Cc3cccs3)C(=O)C3CCN(C)CC3)cc2)nc1
inactive: growth inhibition [1] 35% | inhibition [2] 10% | inhibition [3] -3% | outcome [5] | outcome [6] | outcome [7] | outcome [8]
active: growth inhibition [4] 99%

Cc1[nH]c2ccc(NS(C)(=O)=O)cc2c1C1CCN(CCC2CCN(C(=O)/C=C/c3ccc(Cl)c(Cl)c3)CC2)CC1
active: growth inhibition [1] 94% | growth inhibition [4] 100%
inactive: inhibition [2] 23% | inhibition [3] -1% | outcome [5] | outcome [6] | outcome [7] | outcome [8]

c1ccc(-c2cccnn2)cc1
inactive: growth inhibition [1] 6% | inhibition [2] -7% | inhibition [3] 0% | outcome [5] | outcome [6] | outcome [7] | outcome [8]
active: growth inhibition [4] 98%

Cc1noc(C)c1C(=O)N1CCCC(c2[nH]c3c(C)cccc3c2-c2ccncc2)C1 (stereo not drawn)
active: growth inhibition [1] 101% | growth inhibition [4] 102%
inactive: inhibition [2] 16% | inhibition [3] 6% | outcome [5] | outcome [6] | outcome [7] | outcome [8]

Nc1nc(N)c2cc(C#Cc3ccc(-c4ccccc4)cc3)ccc2n1
active: growth inhibition [4] 94%
inactive: growth inhibition [1] 3% | inhibition [2] 20% | inhibition [3] 0% | outcome [5] | outcome [6] | outcome [7] | outcome [8]

CCN(CC)CCCC(C)Nc1cc(C)nc2cc(Cl)ccc12 (stereo not drawn)
inactive: growth inhibition [1] 7% | inhibition [2] 9% | inhibition [3] 5% | outcome [5] | outcome [6] | outcome [7] | outcome [8]
active: growth inhibition [4] 100%

O=c1ccc2ccc(F)cc2n1CCN1CCC(NCc2ccc(-c3ccccn3)s2)CC1
inactive: growth inhibition [1] 30% | inhibition [2] -12% | inhibition [3] -1% | outcome [5] | outcome [6] | outcome [7] | outcome [8]
active: growth inhibition [4] 98%

COc1ccc2nccc([C@@H](O)CN3CC[C@H](NCc4nc5c(cc4F)SCC(=O)N5)[C@H](F)C3)c2c1
active: growth inhibition [4] 95%
inactive: growth inhibition [1] 49% | inhibition [2] 9% | inhibition [3] -4% | outcome [5] | outcome [6] | outcome [7] | outcome [8]

COc1ccc2c(NN=Cc3cccc(F)c3)ccnc2c1
inactive: inhibition [2] 49% | inhibition [3] -5% | outcome [5] | outcome [6] | outcome [7] | outcome [8]
active: growth inhibition [1] 95% | growth inhibition [4] 101%

CC(=O)Nc1cccc(C(=O)Nc2cccc(-c3cccc(-c4nc5ccc(F)cc5[nH]4)c3)c2)c1
active: inhibition [2] 51% | growth inhibition [4] 101%
inactive: growth inhibition [1] 44% | inhibition [3] -5% | outcome [5] | outcome [6] | outcome [7] | outcome [8]

O=C(NCc1ccc(F)cc1)c1cc(Br)cc(N2CCN(c3ccncc3)CC2)c1
inactive: inhibition [2] 36% | inhibition [3] -2% | outcome [5] | outcome [6] | outcome [7] | outcome [8]
active: growth inhibition [1] 59% | growth inhibition [4] 80%

Cc1cccc(Cn2nc(-c3ccccc3)c(N3CCCCC3)cc2=O)c1
active: growth inhibition [4] 98%
inactive: growth inhibition [1] -2% | inhibition [2] 29% | inhibition [3] 0% | outcome [5] | outcome [6] | outcome [7] | outcome [8]

CC(C)C[C@@H](C(=O)N[C@@H](CCCCNC(=O)OCc1ccccc1)C(=O)Nc1nccs1)[C@H](C)N(O)C=O
active: growth inhibition [1] 98% | growth inhibition [4] 99%
inactive: inhibition [2] -2% | inhibition [3] 8% | outcome [5] | outcome [6] | outcome [7] | outcome [8]

Cc1cc(O)c(CN(C)Cc2ccc(N(C)C)cc2)cc1C(C)C
inactive: inhibition [2] 3% | inhibition [3] -1% | outcome [5] | outcome [6] | outcome [7] | outcome [8]
active: growth inhibition [1] 98% | growth inhibition [4] 100%

CCC[C@@H]([C@@H](CC1CCCCC1)C(=O)N[C@@H](CCOC(=O)NCC)C(=O)Nc1nccs1)N(O)C=O
inactive: inhibition [2] -13% | inhibition [3] -7% | outcome [5] | outcome [6] | outcome [7] | outcome [8]
active: growth inhibition [1] 79% | growth inhibition [4] 101%

O=C(Nc1ccc(N2CCCN(Cc3cccc(F)c3)CC2)cc1)c1ccc(F)cc1
inactive: inhibition [2] 0% | inhibition [3] 3% | outcome [5] | outcome [6] | outcome [7] | outcome [8]
active: growth inhibition [1] 95% | growth inhibition [4] 96%

O=S(=O)(c1ccc(OCc2ccc(Cl)cc2)cc1)c1cc2c(cc1OCc1ccccc1)CCN(C1CCC1)CC2
inactive: growth inhibition [1] 13% | inhibition [2] 17% | inhibition [3] 6% | outcome [5] | outcome [6] | outcome [7] | outcome [8]
active: growth inhibition [4] 89%

COc1cc(C=NNc2cc(C)nc3c(OC)cccc23)cc(OC)c1OC
inactive: growth inhibition [1] 49% | inhibition [2] 2% | inhibition [3] 0% | outcome [5] | outcome [6] | outcome [7] | outcome [8]
active: growth inhibition [4] 94%

COCCn1c(-c2nc(-c3ccc(F)cc3)cnc2N)nc2ccccc21
inactive: inhibition [2] 16% | inhibition [3] -6% | outcome [5] | outcome [6] | outcome [7] | outcome [8]
active: growth inhibition [1] 98% | growth inhibition [4] 98%

Cc1nc(-c2ccncc2)sc1C(=O)Nc1ccc(Cl)cc1C(=O)Nc1ccc(Cl)cc1
inactive: growth inhibition [1] 47% | inhibition [2] 2% | inhibition [3] -3% | outcome [5] | outcome [6] | outcome [7] | outcome [8]
active: growth inhibition [4] 98%

Cc1cnc(NCC2CCCCC2)nc1N[C@@H](CO)C(=O)Nc1ccccc1
inactive: inhibition [2] -1% | inhibition [3] -3% | outcome [5] | outcome [6] | outcome [7] | outcome [8]
active: growth inhibition [1] 56% | growth inhibition [4] 83%

O=C(CCc1cnc[nH]1)Nc1cccc(-c2ccc(-c3nc4ccccc4[nH]3)s2)c1
inactive: growth inhibition [1] 37% | inhibition [2] 11% | inhibition [3] 0% | outcome [5] | outcome [6] | outcome [7] | outcome [8]
active: growth inhibition [4] 92%
